A selection: hits, their analogues and other compounds. The true share with any hit is near 21%.
Pf growth 48h: Primary qHTS for delayed death inhibitors of the malarial parasite plastid, 48 hour incubation; P. falciparum luciferase growth in erythrocytes, 48 h; Potency, µM (doses to about 28.7 µM), inactives show at the highest dose activity change, negative = inhibition, most hits filed as inhibitors; 310,000 tested, 5.9% active; AID 504832, 2011; note: potency is the fitted concentration of half-maximal effect; % is set by controls: 0 for no effect and ±100 for the full control effect
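Growth was read as firefly luciferase luminescence after a 48 h, 37 C, 5% CO2 exposure of compounds to reporter-bearing P. falciparum cultures (0.1% parasitemia, 2% hematocrit final) in Albumax-supplemented RPMI 1640.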
Pf growth 96h: Primary qHTS for delayed death inhibitors of the malarial parasite plastid, 96 hour incubation. P. falciparum luciferase reporter growth, 96 h. Potency, µM (doses to about 28.7 µM), inactives show top-dose activity change, negative = inhibition, actives largely listed as inhibitors. 320,000 tested, 6.9% active; note: potency is the fitted concentration of half-maximal effect; % is set by controls: 0 for no effect and ±100 for the full control effect
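Infected RBCs, 2% Hct / 0.05% parasitemia final; luciferase-reporter P. falciparum; cpd 96 h, 37 C, 5% CO2; luciferase detection reagent; luminescence.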
Shiga toxin inh: A qHTS for Small Molecule Inhibitors of Shiga Toxin. Vero cells, Shiga toxin protein synthesis inhibition reporter. inhibition, % at 38.7 µM. 290,000 tested, 9.2% active. AID 2315, 2010; in the data active = inhibition mostly above about 28%, no sharp cut-off; inactive = mostly below about 43%; note: 0% is about no effect
AMA1-RON2 inh: qHTS for Inhibitors of AMA1-RON; Towards Development of Antimalarial Drug Lead: Primary Screen; Plasmodium falciparum AMA1 (3D7) - RON2 peptide interaction; AlphaScreen AMA1-biotinylated RON2 peptide binding; Potency, µM (titrated, usually from 58.2 µM), inactives show top-dose activity change, negative = inhibition, actives largely listed as inhibitors; 360,000 tested, 0.2% active;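 note: potency is the fitted concentration of half-maximal effect; 0% = vehicle wells and -100% = peptide control; nearly all actives have a fitted effect of over 45% in size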
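AMA1 (3D7) with his tag at 25 nM final met compounds first, then biotinylated RON2 peptide at 25 nM; detection used donor plus acceptor beads, 10 µg/mL apiece, read by AlphaScreen after 30 min at room temperature.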
HCV inh: qHTS Assay for Inhibitors of Hepatitis C Virus (HCV); Huh7.5.1 HCVcc-Cre infection, luciferase reporter, 44 h; Potency, µM (titrated, usually from 41.8 µM), for inactives: at the top dose activity change, negative = inhibition, most hits filed as inhibitors; 340,000 tested, 3.4% active; AID 651820, 2012; note: potency is the fitted concentration of half-maximal effect; % is set by controls: 0 for no effect and ±100 for the full control effect
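A cell-based infection assay in which seeded cells (1,000 per well) receive test compound after 4 h, are inoculated with HCVcc-Cre at approximately 0.5 moi, and are incubated 44 h before luminescence detection.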
CHX counter: Cycloheximide Counterscreen for Small Molecule Inhibitors of Shiga Toxin. max response, %. AID 2314, 2010. 300,000 tested, 12% active. cell reporter, cycloheximide protein synthesis inhibition counterscreen; in the data active = max response mostly above about 13%, no sharp cut-off; inactive = mostly below about 14%; note: read at 38.3 µM for the half of the compounds with a filed dose; 0% is about no effect
The depositor's hits bear a star; ? = inconclusive; · = no result shown; + = active, no number; [ ] = dose if it differs, or a comment. Unless noted, calls come from the whole dose curve; as a rule, active = well fitted curve in the direction sought with a large enough effect; inconclusive = small, poorly fitted or top-dose-only effect, or another doubt; inactive = no such curve, though single readings can be large; an effect the other way counts as inactive or inconclusive.

SMILES | Pf growth 48h | Pf growth 96h | Shiga toxin inh | AMA1-RON2 inh | HCV inh | CHX counter
CC(=O)N1N=C(c2ccccc2)CC1c1cccs1 (configuration not stated) | 13% | 13% | -4 | 9% | -7% | 10
O=S1(=O)C=C(Oc2ccc3ccccc3c2)c2ccccc21 | ? | -9% | 63 | 4% | -2% | 7
CCOc1cc(C(=O)Nc2cc(C)on2)cc(OCC)c1OCC | ? | · | -13 | 4% | ? | -1
CCCCCCNC(=O)CNC(=S)N(Cc1cccs1)C1CCCCC1 | ? | ? | -3 | 4% | 10µM* | -1
COc1ccc(-c2noc(CCC(=O)N3CCN(c4ccccc4)CC3)n2)cc1 | · | · | · | -10% | 0% | ·
C=CCN1C(=O)c2ccc(C(=O)N3CCC(C(N)=O)CC3)cc2C1=O | 8% | 6% | -6 | 5% | 11% | -3
COCCCNC(=O)c1ccc2c(c1)OCO2 | 68% | · | + | 15% | 12% | 23*
O=S(=O)(O)c1ccc(O)cc1 | 10% | 6% | · | · | · | ·
Cc1ccc(NC(=O)CC(C)S(=O)(=O)c2ccc3c(c2)NC(=O)CO3)cc1C (configuration not stated) | ? | 12µM* | -4 | 0% | 8% | 18
O=C(c1ccccc1NS(=O)(=O)c1ccc(F)cc1)N1CCOCC1 | 2% | 143% | -13 | 15% | 16% | -1
CCOC(=O)CSc1nc2cc3c(cc2cc1C#N)OCCO3 | 95% | 15% | 91* | -4% | -27% | 33*
O=C(NCc1ccccn1)C1CC(c2ccccc2O)=NO1 (configuration not stated) | 10% | 43%[5.75 µM] | -5 | 79% | 5% | -3
CC(=O)N(C)c1ccc(NC(=O)c2ccco2)cc1 | 61% | 49% | 152* | -2% | 8% | 30*
CCOC(=O)C1CCN(C(=O)/C=C/c2ccc3c(c2)OCO3)CC1 | 131% | -47% | 77 | -7% | 6% | 29*
CC(C)n1c(-c2ccc(N(C)C)cc2)nc2ccccc21 | 64% | 57%[5.75 µM] | 114* | ? | ? | 29*
O=[N+]([O-])c1ccc(S(=O)(=O)CC(CN2CCOCC2)N2CCOCC2)cc1 (configuration not stated) | 6% | ? | 24 | -13% | 11µM* | 4
Cc1cc(C)cc(OC(C)C(=O)NCCCn2ccnc2)c1 (configuration not stated) | 20% | -12% | -8 | 4% | -3% | -7
O=C(Nc1cccc(NC(=O)c2ccccc2Cl)c1)c1ccc(F)cc1 | 7% | 6% | 2 | 0% | ? | 2
Cc1ccc2cc(C(c3nnnn3Cc3ccccc3)N3CCc4ccccc43)c(=O)[nH]c2c1 (configuration not stated) | · | 6.6µM* | -8 | 0% | ? | -4
COc1ccccc1-c1coc2c(CN3CCC(C)CC3)c(O)ccc2c1=O | 12µM* | ? | 27 | 29% | 6% | 7
CC1(C)CN2C(=S)N(c3ccccc3)C(c3ccccc3)N2C1 (configuration not stated) | · | 8.3µM* | -1 | 27% | 9% | 5
COc1ccc(C2CC(O)(c3ccccc3)Oc3c(C)ccc(C(C)C)c32)cc1 (configuration not stated) | · | · | 17 | · | · | -3
COc1ccc2oc(=O)c(C(=O)Nc3ccccc3-c3ccccc3)cc2c1 | 16% | · | 2 | 8% | 13% | -3
COn1c(SCc2cccc(Cl)c2)nc2ccccc2c1=O | ? | 10µM* | 17 | 9% | ? | -3
CCc1nnc(NS(=O)(=O)c2ccc(NCc3ccccc3O)cc2)s1 | 18% | 3.3µM* | -4 | 11% | 24% | -2
SMILES | Pf growth 48h | Pf growth 96h | Shiga toxin inh | AMA1-RON2 inh | HCV inh | CHX counter
CC(C)c1ccc(-c2nnc(SCC(=O)NC3CC3)n2C)cc1 | 55% | 0% | 37* | 4% | 14% | 13*
CCOc1ccc(C(=O)NCC(C)C)cc1 | 57% | 281% | 57* | -3% | 17% | 22*
CCN1C(=O)[C@H]2[C@@H](c3ccc(-c4ccc(C(C)=O)cc4)cc3)N3CCC[C@@]3(C(=O)OC)[C@H]2C1=O | ? | ? | · | -12% | ? | ·
CCOc1ccc(NC(=S)NC(=O)c2ccco2)cc1 | 52% | 111% | 85* | 10% | -5% | 62*
Cc1cccc(-n2nc3c(c2NC(=O)c2ccc(S(=O)(=O)N4CCOCC4)cc2)CSC3)c1C | 12µM* | 2% | 3 | -6% | 6% | -2
O=C(CCc1ccccc1)NNC(=O)Nc1ccc(F)c(Cl)c1 | 17% | ? | -13 | 40% | 14% | 2
COc1ccc(NC(C)=O)cc1NC(C)C(=O)Nc1cc(C(F)(F)F)ccc1N1CCOCC1 (configuration not stated) | 3.7µM* | ? | -14 | -6% | ? | -2
CC(=O)N1CCc2cc(S(=O)(=O)NCCC(=O)NCCc3ccc(C)cc3)ccc21 | ? | 9% | -19 | -15% | 10µM* | -1
Cc1ccc(-c2nc(CN3CCCCC3)cc(CN3CCCCC3)c2O)cc1 | 0.83µM* | ? | 12 | -19% | ? | -2

Screening data as filed in PubChem.
